Records with an inconclusive call do not appear. The source made the active and inactive calls. Calls follow the shape of the dose curve; as a rule, active = well fitted curve in the direction sought with a large enough effect; inconclusive = small, poorly fitted or top-dose-only effect, or another doubt; inactive = no such curve, though single readings can be large; an effect the other way counts as inactive or inconclusive.
Legend:
[1] = tested on: CRL-7250; test: Cytotoxic Profiling of Annotated Libraries Using Quantitative High-Throughput Screening (AID 1296008); details: Five cell lines viability, CellTiter-Glo ATP luminescence, 48-72 h; max response: stronger effect = lower value; also: nearly all actives have a fitted effect of over 60% in size; as to max response: % is scaled to controls: 0 for no effect and ±100 for the full control effect
Outline: (§1)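 Cytotoxicity was measured as CellTiter-Glo ATP luminescence, read after 10 min at room temperature. Compound treatment of the cells lasted 48 or 72 hr at 37 degrees Celsius in a qHTS format.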

[2] = tested on: HEK293; test: as above; details: Five cell lines viability, CellTiter-Glo ATP luminescence, 48-72 h; max response: stronger effect = lower value
Outline: as §1

[3] = tested on: HaCat; test: as above; details: Five cell lines viability, CellTiter-Glo ATP luminescence, 48-72 h; max response: stronger effect = lower value
Outline: as §1

[4] = tested on: KB-3-1; test: as above; details: Five cell lines viability, CellTiter-Glo ATP luminescence, 48-72 h; max response: stronger effect = lower value
Outline: as §1

[5] = tested on: NIH3T3; test: as above; details: Five cell lines viability, CellTiter-Glo ATP luminescence, 48-72 h; max response: stronger effect = lower value
Outline: as §1

[6] = tested on: NIH3T3; test: qHTS assay to identify novel small-molecules to repurpose for Merkel cell carcinoma treatment (AID 1296009); details: MCC and control cell lines, CellTiter-Glo viability, 72 h; at 44.8 µM (top of the series) unless noted; also: nearly all actives have a fitted effect of over 60% in size
Outline: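 Cell viability, measured as CellTiter-Glo luminescence, was normalized between DMSO and no-cell wells. The cells had been exposed to 8- or 11-point compound dilutions for 72 hr at 37 degree celsius.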

[7] = tested on: C33A; test: Primary qHTS to identify gynecologic anti-cancer compounds using libraries of approved drugs and bioactive compounds (AID 1345084); details: Gynecologic cancer cell panel viability, ATPlite luminescence, 48 h; series mostly up to 57.5 µM; also: % is scaled to controls: 0 for no effect and ±100 for the full control effect; nearly all actives have a fitted effect of over 55% in size
Outline: (§2)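 Five-concentration response, 48 h; readout is ATP-driven luciferase luminescence.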

[8] = tested on: CAOV3; test: as above; details: Gynecologic cancer cell panel viability, ATPlite luminescence, 48 h; series mostly up to 57.5 µM
Outline: as §2

[9] = tested on: CASKI; test: as above; details: Gynecologic cancer cell panel viability, ATPlite luminescence, 48 h; series mostly up to 57.5 µM
Outline: as §2

[10] = tested on: Es-2; test: as above; details: Gynecologic cancer cell panel viability, ATPlite luminescence, 48 h; series mostly up to 57.5 µM
Outline: as §2

[11] = tested on: HeLa; test: as above; details: Gynecologic cancer cell panel viability, ATPlite luminescence, 48 h; series mostly up to 57.5 µM
Outline: as §2

[12] = tested on: Hek293T; test: as above; details: Gynecologic cancer cell panel viability, ATPlite luminescence, 48 h, control line for the selectivity index; series mostly up to 57.5 µM
Outline: as §2

[13] = tested on: JEG-3; test: as above; details: Gynecologic cancer cell panel viability, ATPlite luminescence, 48 h; series mostly up to 57.5 µM
Outline: as §2

[14] = tested on: OV90; test: as above; details: Gynecologic cancer cell panel viability, ATPlite luminescence, 48 h; series mostly up to 57.5 µM
Outline: as §2

[15] = tested on: PA-1; test: as above; details: Gynecologic cancer cell panel viability, ATPlite luminescence, 48 h; series mostly up to 57.5 µM
Outline: as §2

O=C(C[C@@H]1C(C(=O)O)=CO[C@@H](O[C@@H]2O[C@H](CO)[C@@H](O)[C@H](O)[C@H]2O)/C1=C\CO)OCCc1ccc(O)cc1
inactive: max response [1] 1.31% | max response [2] 1.44% | max response [3] -0.66% | outcome [4] | outcome [5] | outcome [6] inactive [at 17.4 µM] | Potency [7] | Potency [8] | outcome [9] | Potency [10] | Potency [11] | Potency [12] | Potency [13] | Potency [14] | Potency [15]

C=C(C(=O)O)[C@@H]1CC[C@@]2(C)CC[C@@H](O)C(=C)C2C1 (stereo not given in full)
inactive: max response [1] 4.71% | max response [2] -1.36% | max response [3] -0.0078% | max response [4] -6.38% | outcome [5] | outcome [6] | Potency [7] | Potency [8] | outcome [9] | Potency [10] | Potency [11] | Potency [12] | Potency [13] | Potency [14] | Potency [15]

C[C@@H]1C[C@H]2OC(=O)[C@@]3(C)CCC[C@](C)(C23)[C@@]1(O)CCC1=CC(=O)OC1O (stereo not given in full)
inactive: outcome [1] | max response [2] -8.41% | max response [3] 3.15% | outcome [4] | outcome [5] | outcome [6] | Potency [7] | Potency [8] | outcome [9] | Potency [10] | Potency [11] | Potency [12] | Potency [13] | Potency [14] | Potency [15]

O=C(OCc1ccccc1O[C@@H]1O[C@H](CO)[C@@H](O)[C@H](O)[C@H]1O)C1(O)C=CCCC1O (stereo not given in full)
inactive: max response [1] 3.78% | max response [2] 2.2% | max response [3] -2.8% | max response [4] 5.3% | outcome [5] | outcome [6] inactive [at 17.4 µM] | Potency [7] | Potency [8] | outcome [9] | Potency [10] | Potency [11] | Potency [12] | Potency [13] | Potency [14] | Potency [15]

H-DPPDPDRFYGMM-NH2
inactive: outcome [1] | max response [2] -1.35% | max response [3] -3.96% | outcome [4] | outcome [5] | outcome [6] inactive [at 17.4 µM] | Potency [7] | Potency [8] | outcome [9] | Potency [10] | Potency [11] | Potency [12] | Potency [13] | Potency [14] | Potency [15]

C/C(=C\CCC(C)C1CC(O)C2(C)C3CCC4C(C)(C)C(OC5OCC(O)C(O)C5O)CCC45CC35CC(O)C12C)C(=O)O (stereo not given)
inactive: max response [1] 3.53% | max response [2] 0.956% | max response [3] 3.75% | max response [4] 9.72% | outcome [5] | outcome [6] inactive [at 17.4 µM] | Potency [7] | Potency [8] | outcome [9] | Potency [10] | Potency [11] | Potency [12] | Potency [13] | Potency [14] | Potency [15]

CCOc1ncc(S(=O)(=O)N2CCN(CC)CC2)cc1-c1nc2c(CC)n(CCOC)nc2c(=O)[nH]1
inactive: outcome [1] | max response [2] -6.31% | max response [3] 2.49% | outcome [4] | outcome [5] | outcome [6] | Potency [7] | Potency [8] | outcome [9] | Potency [10] | Potency [11] | Potency [12] | Potency [13] | Potency [14] | Potency [15]

Cc1ccc2nc(NC(=O)CSc3nc4c(c(=O)n3-c3ccc(F)cc3)SCC4)sc2c1
inactive: max response [1] -14.2% | max response [2] -0.604% | max response [3] 1.13% | max response [4] 9.39% | outcome [5] | outcome [6] | Potency [7] | Potency [8] | outcome [9] | Potency [10] | Potency [11] | Potency [12] | Potency [13] | Potency [14] | Potency [15]

COc1ccc(OC)c(C2C(C#N)=C(N)Oc3n[nH]c(-c4ccc5ccccc5c4)c32)c1 (stereo not given)
inactive: outcome [1] | max response [2] 0.943% | max response [3] -8.38% | outcome [4] | outcome [5] | outcome [6] | Potency [7] | Potency [8] | outcome [9] | Potency [10] | Potency [11] | Potency [12] | Potency [13] | Potency [14] | Potency [15]

Cc1c(O)cc2c(c1O)COC1(O)CCCOC21 (stereo not given)
inactive: max response [1] -4.56% | max response [2] -1.54% | max response [3] -19.1% | outcome [4] | outcome [5] | outcome [6] | Potency [7] | Potency [8] | outcome [9] | Potency [10] | Potency [11] | Potency [12] | Potency [13] | Potency [14] | Potency [15]

CC1OC(O[C@@H]2[C@@H](O)[C@H](OC(=O)[C@]34CCC(C)(C)C[C@H]3C3=CCC5[C@@]6(C)CC[C@H](O[C@@H]7O[C@H](C(=O)O)[C@@H](O)[C@H](O[C@@H]8OC[C@@H](O)[C@H](O)[C@H]8O)[C@H]7O[C@@H]7O[C@H](CO)[C@H](O)[C@H](O)[C@H]7O)[C@@](C)(C=O)C6CC[C@@]5(C)[C@]3(C)C[C@H]4O)O[C@H](C)[C@@H]2OC2OC(C)C(OC3OCC(O)C(O)C3O)C(O)C2O)C(O)C(O)C1O (stereo not given in full)
inactive: max response [1] 4.06% | max response [2] -14.3% | max response [3] -4.11% | max response [4] -3.93% | outcome [5] | outcome [6] inactive [at 9.27 µM] | activity change, negative = cytotoxicity [7] 2.48% [at 6.55 µM] | activity change, negative = cytotoxicity [8] 7.91% [at 6.55 µM] | activity change, negative = cytotoxicity [9] 19.4% [at 6.55 µM] | activity change, negative = cytotoxicity [10] -0.176% [at 6.55 µM] | activity change, negative = cytotoxicity [11] 18.4% [at 6.55 µM] | activity change, negative = cytotoxicity [12] 1.68% [at 6.55 µM] | activity change, negative = cytotoxicity [13] 0.0438% [at 6.55 µM] | activity change, negative = cytotoxicity [14] 6.42% [at 6.55 µM] | activity change, negative = cytotoxicity [15] -6.4% [at 6.55 µM]

NC(Cc1c[nH]c2ccc(O)cc12)C(=O)O (stereo not given)
inactive: max response [1] -7.16% | max response [2] -8.59% | max response [3] 0.887% | outcome [4] | outcome [5] | outcome [6] | Potency [7] | Potency [8] | outcome [9] | Potency [10] | Potency [11] | Potency [12] | Potency [13] | Potency [14] | Potency [15]
